# Source: PubChem
# An excerpt weighted towards active compounds, which were near 4.1% of everything screened.
# PfM18AAP inh = blocks P. falciparum M18 aspartyl aminopeptidase. recombinant PfM18AAP, H-Glu-NHMec fluorogenic cleavage. inhibition, % at 7.35 µM. actives 1.2% (n = 290,000);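 active means inhibition above the campaign mean inhibition over all tested compounds plus 3 SD, cut at about 28% in these data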;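 further: 0% = plate median of test compound wells and 100% = 2 mM ZnCl2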
# CaV13 ICDI inh = Primary screen for inhibitors of IQ motif and Ca2+-dependent inactivation inhibitor domain binding in CACNA1D, Förster resonance energy transfer in living cells, …; HEK cells, CFP/YFP FRET ICDI-IQ, plate reader, 10 min; percent FRET-ratio fall versus neutral wells; inhibition, % at 12.3 µM; actives 0.098% (n = 340,000); AID 743397;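 active means mean replicate inhibition of at least 30% and at least 1% of replicates passing that level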;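 further: 0% = median of the neutral control wells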
# IDE act = activators of human insulin-degrading enzyme in cells. P14735. HEK cells, FAbeta-B cleavage, fluorescence polarization; 0% vehicle, 100% cell-free pure enzyme wells. activation, % at 5.96 µM. actives 0.073% (n = 340,000). AID 493087;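 active means activation above the mean of all tested compounds plus 3 SD, set per screening campaign, cut at about 17% in these data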
# Target sequence (P14735 whole entry, looked up): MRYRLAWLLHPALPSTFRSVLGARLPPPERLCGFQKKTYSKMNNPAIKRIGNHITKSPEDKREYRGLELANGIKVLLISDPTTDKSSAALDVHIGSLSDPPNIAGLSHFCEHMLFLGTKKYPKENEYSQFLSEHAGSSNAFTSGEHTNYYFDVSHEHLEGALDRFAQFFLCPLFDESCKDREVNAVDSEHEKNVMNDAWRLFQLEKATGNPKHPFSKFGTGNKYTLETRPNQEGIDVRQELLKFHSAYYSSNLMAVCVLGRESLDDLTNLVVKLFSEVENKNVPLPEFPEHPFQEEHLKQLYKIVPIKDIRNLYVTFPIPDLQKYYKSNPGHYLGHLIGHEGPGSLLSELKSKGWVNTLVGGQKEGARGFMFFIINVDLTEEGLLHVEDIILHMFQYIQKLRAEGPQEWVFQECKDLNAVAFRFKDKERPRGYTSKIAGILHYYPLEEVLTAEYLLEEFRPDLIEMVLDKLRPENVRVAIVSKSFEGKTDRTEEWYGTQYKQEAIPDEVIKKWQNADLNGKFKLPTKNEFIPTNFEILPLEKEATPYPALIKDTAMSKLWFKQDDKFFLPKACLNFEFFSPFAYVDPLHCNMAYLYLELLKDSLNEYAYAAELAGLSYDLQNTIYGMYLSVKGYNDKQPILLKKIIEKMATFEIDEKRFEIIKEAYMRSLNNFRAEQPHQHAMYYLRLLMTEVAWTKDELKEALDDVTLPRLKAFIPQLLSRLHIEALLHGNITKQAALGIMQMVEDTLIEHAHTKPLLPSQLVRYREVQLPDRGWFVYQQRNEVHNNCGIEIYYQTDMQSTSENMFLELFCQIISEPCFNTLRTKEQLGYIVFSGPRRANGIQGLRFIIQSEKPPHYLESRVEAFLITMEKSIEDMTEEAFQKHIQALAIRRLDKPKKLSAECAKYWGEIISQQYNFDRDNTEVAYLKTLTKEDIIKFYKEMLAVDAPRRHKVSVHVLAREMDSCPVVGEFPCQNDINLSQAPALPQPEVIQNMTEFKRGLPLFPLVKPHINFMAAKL
# PolyA inh = blocks polyadenylation in yeast reporter cells; activity score, % at 12 µM; S. cerevisiae SKY197-pL101 polyadenylation reporter, beta-gal luminescence; efflux-impaired pdr1/pdr3 knockout yeast; score 100 = 6 SD above DMSO; actives 0.02% (n = 300,000); AID 1875;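 active means lowest replicate activity score at least 50, where 100 means six control SD above control mean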;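 further: yeast exposed to compound for 9 h at 30 °C; higher score means more reporter readthrough which indicates perturbed polyadenylation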
# IDE cell inh = inhibitors of human insulin-degrading enzyme in cells | P14735 | actives 0.41% (n = 320,000) | inhibition, % at 5.59 µM | HEK cells, FAbetaB cleavage, fluorescence polarization;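 active means percent inhibition above the average of all tested compounds plus 3 SD, set per screening campaign, cut at about 16% in these data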;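 further: IDE supplied by intact live HEK cells; FP after avidin binding of uncleaved biotin substrate so inhibition keeps polarization high; 0% = DMSO wells and 100% = 60 µM reference IDE inhibitor Ii1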
# ALR inh = blocks human ALR sulfhydryl oxidase activity | actives 3.8% (n = 290,000) | inhibition, % (test concentration not listed) | AID 485317 | purified ALR, DTT oxidation, H2O2 HRP-luminol luminescence;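 active means mean replicate inhibition above about 79%, with every replicate also reaching it, limit read from the data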
# An asterisk follows results filed as active; nt = no result given.
SMILES,PfM18AAP inh,CaV13 ICDI inh,IDE act,PolyA inh,IDE cell inh,ALR inh
COc1ccc(-c2noc(CSc3nc(-c4ccccc4)cc(=O)[nH]3)n2)cc1,4.3,nt,-8.9,14.7,-3.9,-9.3
C=CCN(CC=C)Cc1cc(=O)oc2cc(C)cc(C)c12,nt,-10.7,nt,nt,nt,nt
CCS(=O)(=O)N1CCC(NC(=O)C(Cc2cccc(OC)c2OC)NC(C)=O)CC1 (centres undefined),-1.6,-19.6,0.1,-1.1,nt,nt
COc1ccc(CNc2ccc(N3CCOCC3)cc2)cc1,-17.9,-7.0,8.0,0.2,2.9,98.9*
O=Cc1cn(-c2ccccc2)nc1-c1ccc(F)cc1,-0.8,-4.5,0.0,-8.1,2.2,-5.9
Cc1noc(C)c1C(=O)Nc1ccc(F)cc1,1.6,-2.1,7.9,-8.1,1.0,-4.0
O=C(Cn1nnc(N2CCOCC2)n1)NN=Cc1ccccc1Cl,nt,-3.9,nt,nt,nt,nt
CCOC(=O)c1c(N)sc2c(OC)c(Br)ccc12,-28.8,-3.3,-3.9,-57.4,8.6,98.7*
COC(=O)CCC/C=C1/SCC(NC(=O)c2ccccc2)C1O (centres undefined),-10.7,-7.9,0.9,5.5,-4.7,97.2*
Cc1oc(-c2ccccc2Cl)nc1CS(=O)(=O)CC(=O)NCCN1CCOCC1,-3.0,-5.1,-2.0,-19.0,4.4,93.4*
COc1ccc(S(=O)(=O)Nc2c(C(=O)O)[nH]c3ccc(OC)cc23)cc1,-3.1,-7.7,0.7,-0.7,-10.5,97.7*
COc1cccc(NC2C=CS(=O)(=O)C2)c1 (centres undefined),-14.9,nt,0.2,18.2,5.6,nt
CNc1cc(-c2ccc(O)cc2C)ncn1,nt,-4.9,nt,nt,nt,nt
Cc1ccc(-n2c(O)c(/C=C3/C(c4ccccc4)=Nc4ccccc43)c(=O)[nH]c2=O)cc1,-4.0,-5.0,4.0,-43.8,3.0,98.0*
CCCCSc1cc(=O)[nH]c(N)n1,-11.5,-2.8,-0.2,14.8,-1.7,-1.2
Cc1oc(-c2ccc(Cl)cc2)nc1CS(=O)CC(=O)NCc1ccco1 (centres undefined),-2.9,-5.3,-2.3,14.1,1.7,98.6*
COc1cccc(/C=N/NC(=O)c2cccc3ccccc23)c1OC,nt,-3.0,0.4,8.4,-1.8,1.6
Cc1[nH]c2ccc(-c3n[nH]c(=S)n3C)cc2c1C,25.6,-8.8,3.6,9.6,0.9,98.0*
CCOc1c(C=C(C#N)C#N)c2ccccc2n1CC,-3.8,-2.8,5.7,-5.4,4.3,99.1*
CC(=O)N1c2ccc(S(=O)(=O)N3CCC(C(=O)Nc4cccc(Cl)c4)CC3)cc2CC1C (centres undefined),1.4,-6.9,-3.6,19.5,12.5,-2.5
Fc1ccc(CN2C3=NCCCN3c3ccccc32)cc1,-10.6,-14.5,3.6,0.2,4.0,2.6
C#CCOCCOCCOCCNc1nc(N2CCN(C(=O)CCCCCCCCCCNC(=O)[C@H](CO)n3cc(CCCSC)nn3)CC2)nc(N2CCN(C(=O)CCCCCCCCCCNC(=O)[C@H](CCCN=C(N)N)n3cc(C[C@@H](C)CC)nn3)CC2)n1,nt,nt,54.8*,nt,-2.4,-24.9
COc1cccc(-c2nc(CS(=O)(=O)CC(=O)NCCCOC(C)C)c(C)o2)c1,-0.8,-6.4,-3.0,-7.4,1.1,93.9*
Cc1cc(=O)[nH]c(SCC(=O)Nc2ccc(Br)cc2)c1C#N,0.6,-4.1,2.3,11.9,3.1,98.9*
COc1ccc(-c2cn(-c3ccccc3)nc2CO)cc1,-1.9,-3.3,-3.7,-12.2,6.2,97.4*
SMILES,PfM18AAP inh,CaV13 ICDI inh,IDE act,PolyA inh,IDE cell inh,ALR inh
COC(=O)c1cc2c(c3c4cc(C)ccc4n(S(=O)(=O)c4ccc(C)cc4)c13)C(=O)N(Cc1ccc(N(C)C)cc1)C2,nt,-4.7,nt,nt,nt,nt
CC1(C)CC(=O)C2=C(C1)Nc1ccccc1NC2c1ccccc1F (centres undefined),-3.6,-20.6,-1.1,-13.3,-1.4,98.2*
Cc1cnc(C(=O)N2CCN(S(=O)(=O)c3cccc(Br)c3)CC2)cn1,nt,-4.7,-1.4,nt,4.1,-3.2
O=C(Nc1ccc(O)cc1)c1cc2n(n1)C(C(F)(F)F)CC(c1ccco1)N2 (centres undefined),6.7,nt,-0.7,21.7,4.5,99.2*
N#C/C(=C\c1ccc(O)c(O)c1)C(=O)c1ccc(O)c(O)c1,nt,-4.6,-1.6,nt,4.2,99.7*
N#Cc1ccccc1S(=O)(=O)N1CCN(CC(=O)NC(=O)NC2CCCCC2)CC1,nt,-1.6,1.4,-10.5,-4.2,0.3
Cc1ccn2c(NC3CCCC3)c(-c3ccncc3)nc2c1,2.1,-1.5,-2.6,21.7,-0.8,98.4*
